# Measurements: PubChem BioAssay (NCI)
# Compounds without any hit were thinned out: in the full panel of roughly 83,000, 20% have a hit.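 Negative percent growth values reflect cell death: -40 means 40% of the cells present at the start died, and -100 means all died.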 A number with no mark means an inactive call. Calls of active or inactive are those of the source. How the source made its calls: active means growth percent below 10; inactive means the rest.
# What was measured:
# Experiment in all cases: NCI-60 one-dose screen, 48 h (100 = growth as untreated, 0 = no growth, -100 = all killed)
# Settings in all cases: 10 µM unless noted
# SK-MEL-2 melanoma = system: SK-MEL-2 melanoma
# EKVX NSCLC = system: EKVX NSCLC
# SN12C renal = system: SN12C renal
# UO-31 renal = system: UO-31 renal
# TK-10 renal = system: TK-10 renal
# ACHN renal = system: ACHN renal
# CAKI-1 renal = system: CAKI-1 renal
# A498 renal = system: A498 renal
# CCRF-CEM leukemia = system: CCRF-CEM leukemia
# MOLT-4 leukemia = system: MOLT-4 leukemia
# SR leukemia = system: SR leukemia
# RPMI-8226 leukemia = system: RPMI-8226 leukemia
# OVCAR-8 ovarian = system: OVCAR-8 ovarian
# OVCAR-5 ovarian = system: OVCAR-5 ovarian
# OVCAR-4 ovarian = system: OVCAR-4 ovarian
# SK-OV-3 ovarian = system: SK-OV-3 ovarian
# OVCAR-3 ovarian = system: OVCAR-3 ovarian
# HS 578T breast = system: HS 578T breast
# NCI/ADR-RES ovarian = system: NCI/ADR-RES ovarian
# IGROV1 ovarian = system: IGROV1 ovarian
Structure (SMILES),growth (SK-MEL-2 melanoma),growth (EKVX NSCLC),growth (SN12C renal),growth (UO-31 renal),growth (TK-10 renal),growth (ACHN renal),growth (CAKI-1 renal),growth (A498 renal),growth (CCRF-CEM leukemia),growth (MOLT-4 leukemia),growth (SR leukemia),growth (RPMI-8226 leukemia),growth (OVCAR-8 ovarian),growth (OVCAR-5 ovarian),growth (OVCAR-4 ovarian),growth (SK-OV-3 ovarian),growth (OVCAR-3 ovarian),growth (HS 578T breast),growth (NCI/ADR-RES ovarian),growth (IGROV1 ovarian)
CCCCN1c2nc3ccccc3cc2Sc2cc3ccccc3nc21,61.9%,85.1%,102%,22%,108%,107%,460%,116%,89.2%,103%,76.5%,78.4%,106%,93.6%,93.7%,112%,294%,99.8%,106%,–
COC(=O)N/N=C/c1coc2ccc(Cl)cc2c1=O,68.5%,85.4%,88.1%,84.1%,120%,91.6%,81.8%,111%,90.7%,84.2%,53.8%,60.3%,110%,95.3%,97%,92.3%,63.4%,92.8%,99%,–
CC(=O)Nc1ccc(C(=O)COc2cccc(/C=C3\CCc4ccccc4C3=O)c2)cc1,51.2%,80.3%,99.5%,5.8% (active),103%,92.1%,254%,92.7%,11.6%,38%,52.4%,19.6%,88.4%,104%,83.4%,95.5%,238%,99.7%,83%,–
CCCn1c(N)c(C(=O)CNc2ccc(I)cc2)c(=O)[nH]c1=O,-7.88% (active),77.9%,44.6%,30.1%,59%,50.7%,58.3%,49.2%,55.9%,29.2%,139%,29.1%,49.5%,137%,74.4%,56%,64.9%,44.3%,77.1%,–
O=C(O)c1ccc(CNS(=O)(=O)c2ccc3ccccc3c2)cc1,0.434% (active),111%,100%,94.7%,109%,101%,112%,102%,117%,84.1%,33.4%,112%,67.7%,115%,98.3%,109%,94.9%,81%,128%,–
O=c1[nH]cc(Nc2cc(Cl)c3nonc3c2[N+](=O)[O-])c(=O)[nH]1,20%,34%,107%,89.3%,125%,92.9%,27%,93.8%,106%,91.1%,100%,96.2%,98.4%,98.1%,121%,104%,123%,47.8%,96%,–
COc1ccc(C(=O)COc2cccc(/C=C3\CSc4ccc(Cl)cc4C3=O)c2)cc1,46.9%,77.9%,90.2%,13.1%,118%,90.3%,69.6%,94.4%,-21.3% (active),7.34% (active),20%,-13.7% (active),–,93.5%,64.6%,94.6%,88%,–,84.3%,–
Cc1cccc2nnc(-c3ccccc3)n12,99.1%,103%,93.7%,85.1%,98.1%,105%,105%,96%,99.3%,93.2%,93%,–,109%,107%,104%,121%,129%,146%,107%,115%
O=C(Nc1ccc(Cl)cc1)Nc1ccccc1CNc1nc(Nc2ccc(OCCN3CCCC3)cc2)ncc1Cl,102%,33.7%,93.2%,-6.76% (active),-51.5% (active),-54.4% (active),5.67% (active),75.6%,4.29% (active),-13.4% (active),1.33% (active),-24.2% (active),–,105%,-47.4% (active),91.6%,-77.9% (active),96.4%,-35.9% (active),15.8%
C(=C1c2ccccc2-c2ccccc21)c1ccncc1,42.9%,59.5%,51.2%,49.5%,64.6%,71.5%,29.6%,62%,59.3%,39.5%,9.55% (active),–,64.1%,81%,57.1%,75.5%,5.44% (active),49.5%,4.8% (active),44.9%
Cc1ncc(C(=O)Nc2ccc(CN3CCN(C)CC3)c(C(F)(F)F)c2)cc1C#Cc1cncc2ncccc12,14.5%,78.3%,50.6%,1.39% (active),82.6%,26.8%,50%,-4.12% (active),66.7%,41.6%,-13.2% (active),49.7%,–,69%,51.7%,68.4%,83%,47.9%,86.8%,24.9%
CCSc1ncc(Br)c(Sc2nc(N)nc3nc[nH]c23)n1,73.1%,36.7%,80.9%,70%,72.7%,77.6%,57.7%,95.9%,12.5%,3.06% (active),19.4%,26.1%,–,72.3%,58.4%,18.5%,75.2%,89.9%,33.4%,89.4%
Nc1ccccc1-c1ccn[nH]1,83.5%,87%,87.9%,50.9%,119%,70.5%,68.4%,103%,97.4%,98.7%,99.7%,–,103%,83%,94.7%,92.1%,91.6%,100%,105%,84.2%
CCc1ccc(-c2nc(SCC(=O)NC3CCCCC3)n[nH]2)cc1,10.2%,42.1%,76.4%,69.8%,88.8%,64.2%,85.9%,86.4%,55.3%,61.6%,12.6%,32.8%,70%,94.2%,72.6%,84.8%,–,74.6%,75.4%,–
NS(=O)(=O)N(c1cc(C(F)(F)F)cc(C(F)(F)F)c1)C1CCN(Cc2ccc(C(F)(F)F)cc2)CC1,28%,16.2%,55.1%,64.6%,67%,69.5%,66.2%,28.2%,23.6%,20.3%,-6.79% (active),31.7%,–,38.6%,31.6%,4.55% (active),15%,25.2%,58.2%,21.7%
CC(=O)Nc1cc2c3c(cccc3c1)-c1ccccc1-2,83.5%,55.1%,31.6%,19.2%,96.3%,91.5%,33.5%,58.7%,21.4%,45.8%,81.6%,–,86.1%,85.6%,71.5%,105%,92.8%,112%,84.5%,59%
